Experimental data as given in PubChem BioAssay.
Activity calls are given as the source filed them.

Legend:
[1] = system: PRMT1 (protein arginine N-methyltransferase 1); test: small molecules binding arginine methyltransferase PRMT1 – biochemical, small-molecule microarray, 635 nm fluorescence, primary screen (AID 1088); details: higher = more signal;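 also: binding of Prmt1 protein to compounds spotted on small-molecule microarray slides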
[2] = growth effects on S. cerevisiae YJM789 – YJM789 clinical isolate, OD600, 24 h, basal, primary screen (AID 1089); details: higher = more signal, called active from +8 up or from −8 down;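 also: growth of clinical yeast isolate S. cerevisiae YJM 789 seeded 1000 cells per well; test concentration not given here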
[3] = S. pombe growth modifiers, basal conditions – strain 972, OD600, 24 h, no modulator, primary screen (AID 1090);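 also: basal condition with compound alone and no growth modifier present; test concentration not given here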; details: S. pombe 972 growth, higher = more signal, called active from +8 up or from −8 down
[4] = budding yeast growth modifiers under rapamycin – strain BY4716, OD600, 96 h, primary screen (AID 1091); also: test concentration not given here; details: S. cerevisiae BY4716 + rapamycin, higher = more signal, called active from +8 up or from −8 down
[5] = target: Torsin-1A-interacting protein 2 (Homo sapiens) (UniProt Q8NFQ8); test: small molecules binding lysate-expressed LULL1 – cell lysate, human LULL1 lysate, 635/667 nm fluorescence, primary screen (AID 1092); details: small-molecule microarray, hLULL1 lysate binding, 635 nm fluorescence; higher = more signal;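 also: probe is lysate of COS7 cells overexpressing human LULL1; score merges per-feature 667 nm fluorescence with signal-to-noise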
[6] = optical density change of DRC41 E. coli – strain DRC41, OD650, 24 h, E. coli filamentation project, primary screen (AID 1093);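 also: MC1000 strain lacking acrAB efflux and sulA so SOS filamentation is blocked; test concentration not given here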; details: E. coli DRC41 growth, higher = more signal, called active from +8 up or from −8 down
[7] = probe aLefty2 binding to arrayed compounds – biochemical, biotinylated probe, 635/667 nm fluorescence, primary screen (AID 1094); details: small-molecule microarray, higher = more signal;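 also: score merges spot fluorescence near 667 nm with spot signal-to-noise ratio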
[8] = system: Noggin (protein binding on small-molecule microarray); test: small molecules binding Noggin protein – biochemical, 635/667 nm fluorescence, primary screen (AID 1095); details: 635 nm fluorescence, higher = more signal;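 also: score merges 667 nm feature fluorescence with signal to noise over triplicate slides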
[9] = target: Neurogenic locus notch homolog protein 3 (Homo sapiens) (UniProt Q9UM47); test: small molecules binding NOTCH3 protein – biochemical, 635/667 nm fluorescence, primary screen (AID 1096); details: small-molecule microarray, 635 nm fluorescence, higher = more signal
[10] = probe aEGFR binding to arrayed compounds – biochemical, biotinylated probe, 635/667 nm fluorescence, primary screen (AID 1097); details: small-molecule microarray, higher = more signal;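 also: probe is a biotinylated anti-EGFR antibody binding compounds printed on slides; score combines fluorescence near 667 nm and signal to noise of each spot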

Sequence of Neurogenic locus notch homolog protein 3 (Homo sapiens) (Q9UM47 whole entry, looked up): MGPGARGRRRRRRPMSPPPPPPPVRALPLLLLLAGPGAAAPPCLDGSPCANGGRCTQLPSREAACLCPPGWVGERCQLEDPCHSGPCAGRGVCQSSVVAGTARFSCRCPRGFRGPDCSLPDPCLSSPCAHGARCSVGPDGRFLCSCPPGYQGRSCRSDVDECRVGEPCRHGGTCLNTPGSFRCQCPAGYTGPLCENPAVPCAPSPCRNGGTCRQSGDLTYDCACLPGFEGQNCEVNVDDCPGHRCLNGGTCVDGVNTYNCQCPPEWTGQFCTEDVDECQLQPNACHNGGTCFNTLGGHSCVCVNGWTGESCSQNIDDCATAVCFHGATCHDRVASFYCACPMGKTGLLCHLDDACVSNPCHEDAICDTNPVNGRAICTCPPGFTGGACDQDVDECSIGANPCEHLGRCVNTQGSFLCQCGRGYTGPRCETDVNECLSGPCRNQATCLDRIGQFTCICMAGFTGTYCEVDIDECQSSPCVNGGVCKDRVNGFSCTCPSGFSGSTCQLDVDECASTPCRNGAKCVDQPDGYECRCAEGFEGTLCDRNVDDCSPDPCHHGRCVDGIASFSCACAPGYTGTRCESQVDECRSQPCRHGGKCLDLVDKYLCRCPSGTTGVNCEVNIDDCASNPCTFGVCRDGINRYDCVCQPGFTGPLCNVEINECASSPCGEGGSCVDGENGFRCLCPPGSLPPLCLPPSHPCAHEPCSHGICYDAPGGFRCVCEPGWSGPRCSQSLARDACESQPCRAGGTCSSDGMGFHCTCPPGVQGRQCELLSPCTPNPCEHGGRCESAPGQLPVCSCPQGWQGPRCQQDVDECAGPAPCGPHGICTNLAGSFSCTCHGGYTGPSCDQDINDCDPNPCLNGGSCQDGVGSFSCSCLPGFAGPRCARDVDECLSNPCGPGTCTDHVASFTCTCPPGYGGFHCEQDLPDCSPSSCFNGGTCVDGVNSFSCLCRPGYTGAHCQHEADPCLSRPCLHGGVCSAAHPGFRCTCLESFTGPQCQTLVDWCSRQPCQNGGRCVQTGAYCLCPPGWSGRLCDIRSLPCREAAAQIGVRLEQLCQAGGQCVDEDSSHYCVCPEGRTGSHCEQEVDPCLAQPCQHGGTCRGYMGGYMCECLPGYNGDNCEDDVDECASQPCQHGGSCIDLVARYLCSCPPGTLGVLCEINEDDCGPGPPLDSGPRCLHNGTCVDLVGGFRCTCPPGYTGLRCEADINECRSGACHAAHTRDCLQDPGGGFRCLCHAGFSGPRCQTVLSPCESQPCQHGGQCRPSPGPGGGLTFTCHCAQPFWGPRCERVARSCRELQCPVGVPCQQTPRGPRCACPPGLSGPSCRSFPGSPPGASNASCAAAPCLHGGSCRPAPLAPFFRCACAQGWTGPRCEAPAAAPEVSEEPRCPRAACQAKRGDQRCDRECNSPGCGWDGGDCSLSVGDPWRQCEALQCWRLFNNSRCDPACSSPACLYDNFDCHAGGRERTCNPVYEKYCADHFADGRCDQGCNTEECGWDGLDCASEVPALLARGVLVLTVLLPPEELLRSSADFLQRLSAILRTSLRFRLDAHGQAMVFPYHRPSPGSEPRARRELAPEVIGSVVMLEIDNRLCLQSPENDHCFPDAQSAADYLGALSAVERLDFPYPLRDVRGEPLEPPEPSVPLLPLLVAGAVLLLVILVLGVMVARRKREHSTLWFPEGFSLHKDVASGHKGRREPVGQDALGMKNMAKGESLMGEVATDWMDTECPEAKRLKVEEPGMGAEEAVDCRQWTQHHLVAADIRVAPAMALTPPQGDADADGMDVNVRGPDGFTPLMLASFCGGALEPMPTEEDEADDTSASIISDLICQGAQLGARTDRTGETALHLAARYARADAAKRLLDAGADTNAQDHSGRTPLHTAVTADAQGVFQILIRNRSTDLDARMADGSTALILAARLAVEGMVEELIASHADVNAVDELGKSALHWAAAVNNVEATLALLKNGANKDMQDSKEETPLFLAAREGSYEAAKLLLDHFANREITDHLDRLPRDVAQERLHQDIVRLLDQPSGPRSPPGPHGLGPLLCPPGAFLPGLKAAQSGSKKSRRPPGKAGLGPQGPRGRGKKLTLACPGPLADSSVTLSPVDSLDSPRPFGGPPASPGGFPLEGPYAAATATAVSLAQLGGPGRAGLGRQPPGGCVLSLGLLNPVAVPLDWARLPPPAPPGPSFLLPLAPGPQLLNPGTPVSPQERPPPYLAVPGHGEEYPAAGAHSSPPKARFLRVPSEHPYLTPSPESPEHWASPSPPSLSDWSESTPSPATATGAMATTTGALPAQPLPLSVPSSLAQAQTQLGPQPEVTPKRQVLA
Sequence of Torsin-1A-interacting protein 2 (Homo sapiens) (Q8NFQ8 whole entry, looked up): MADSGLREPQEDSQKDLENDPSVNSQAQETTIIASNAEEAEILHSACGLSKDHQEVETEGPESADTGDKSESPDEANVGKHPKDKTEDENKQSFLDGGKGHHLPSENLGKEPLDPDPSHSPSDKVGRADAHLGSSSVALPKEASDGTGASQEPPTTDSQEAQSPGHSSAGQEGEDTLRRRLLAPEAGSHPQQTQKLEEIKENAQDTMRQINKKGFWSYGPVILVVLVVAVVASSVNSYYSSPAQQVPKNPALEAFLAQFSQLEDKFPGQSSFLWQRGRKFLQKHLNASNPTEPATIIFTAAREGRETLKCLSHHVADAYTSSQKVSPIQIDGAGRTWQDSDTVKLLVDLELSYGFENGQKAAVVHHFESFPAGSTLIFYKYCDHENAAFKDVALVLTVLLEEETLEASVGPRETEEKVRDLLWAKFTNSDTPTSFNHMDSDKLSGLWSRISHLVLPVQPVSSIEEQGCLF

With `C=CCNC(=O)[C@@H]1[C@H]2C(=O)O[C@H](c3ccccc3)[C@H](c3ccccc3)N2[C@H](c2ccccc2OCCO)[C@@]12C(=O)N(C(=O)OCCOC)c1ccc(C#CC3(O)CCCCCC3)cc12` the composite z-score [1] was 1.56, the z-score [2] was 0.0171 (inactive) and the z-score [3] was -0.0365 (inactive). For the same compound, the z-score [4] was 5.23 (inactive), the composite z-score [5] was 2.86 and the z-score [6] was 1.41 (inactive). It also gave a composite z-score [7] of -0.0146, a composite z-score [8] of 1.02 and a composite z-score [9] of 1.1. For the same compound, the composite z-score [10] was -0.0177.

In the case of `CC(C)c1ccc(NN2C(C(O)c3ccc(F)cc3)C=CC3C(=O)N(c4ccccc4)C(=O)C32)cc1` (stereo not given), the composite z-score [1] is reported as 1.47, the z-score [2] is reported as 1.22 (inactive) and the z-score [3] is reported as 0.842 (inactive). For the same compound, the z-score [4] was 0.159 (inactive), the composite z-score [5] was 3.57 and the z-score [6] was -1.01 (inactive). The composite z-score [7] was -0.0865, the composite z-score [8] was -0.101 and the composite z-score [9] was 1.03. It also gave a composite z-score [10] of 0.0182.

With `COc1ccc([Si](C)(C)[C@@H]2[C@@H](CCO)O[C@]3(C(=O)N(Cc4cccc(NC(=O)[C@H](C)O)c4)c4ccccc43)[C@H]2C)cc1` the composite z-score [1] was 1.54, the z-score [2] was 1.84 (inactive) and the z-score [3] was 0.193 (inactive). For the same compound, the z-score [4] was 34.6 (active), the composite z-score [5] was 2.84 and the z-score [6] was -0.327 (inactive). The composite z-score [7] was -0.159, the composite z-score [8] was 0.474 and the composite z-score [9] was 0.662. It also gave a composite z-score [10] of -0.152.

For `CCCNC(=O)[C@@H]1c2ccccc2C(=O)N(Cc2ccc(OC(F)(F)F)cc2)[C@H]1c1ccc(CO)cc1`, the composite z-score [1] was 0.428, the z-score [2] was 0.645 (inactive) and the z-score [3] was 0.0302 (inactive). For the same compound, the z-score [4] was -0.174 (inactive), the composite z-score [5] was 2.12 and the z-score [6] was 0.937 (inactive). For the same compound, the composite z-score [7] was 0.0286, the composite z-score [8] was -0.0211 and the composite z-score [9] was 0.0529. It also gave a composite z-score [10] of -0.0316.

With `COc1ccc(CCNC(=O)[C@@]2(Cc3ccccc3I)c3ccccc3C(=O)N(C3CCCCC3)[C@H]2c2ccc(CO)cc2)cc1` the composite z-score [1] was 1.36, the z-score [2] was -2.01 (inactive) and the z-score [3] was -1.81 (inactive). The z-score [4] was -0.742 (inactive), the composite z-score [5] was 2.3 and the z-score [6] was -1.41 (inactive). The composite z-score [7] was -0.0176, the composite z-score [8] was -0.275 and the composite z-score [9] was 0.566. The composite z-score [10] was -0.115.

In the case of `O=C1O[C@@H](c2ccccc2)[C@@H](c2ccccc2)N2[C@@H](c3ccc(OCCO)cc3)[C@]3(C(=O)Nc4ccc(C#CC5=CCCCC5)cc43)[C@@H](C(=O)NC[C@H](O)c3ccccc3)[C@H]12`, the composite z-score [1] is reported as 1.36, the z-score [2] is reported as 1.99 (inactive) and the z-score [3] is reported as 2.17 (inactive). The z-score [4] was 4.09 (inactive), the composite z-score [5] was 2.46 and the z-score [6] was -0.749 (inactive). It also gave a composite z-score [7] of -0.0696, a composite z-score [8] of 1.51 and a composite z-score [9] of 1.02. It also gave a composite z-score [10] of -0.246.

For `C=C(COC)/C(=C/C[C@H](OC(=O)c1ccncc1)c1ccc(CO)o1)c1cnc2ccccc2c1`, the composite z-score [1] was 1.54, the z-score [2] was 0.685 (inactive) and the z-score [3] was -0.694 (inactive). The z-score [4] was 0.662 (inactive), the composite z-score [5] was 1.34 and the z-score [6] was -0.148 (inactive). It also gave a composite z-score [7] of -0.114, a composite z-score [8] of 0.84 and a composite z-score [9] of 1.09. The composite z-score [10] was -0.0805.

For `CC(CO)N1C(=O)[C@]2(C)C3C(=O)OCCC/C=C\[C@H]3OC23C=CCN(c2ccc(Cl)cc2)C(=O)[C@@H]13` (stereo not given in full), the composite z-score [1] was -1.06, the z-score [2] was 0.0276 (inactive) and the z-score [3] was -0.358 (inactive). The z-score [4] was -0.14 (inactive), the composite z-score [5] was -1.08 and the z-score [6] was 0.525 (inactive). It also gave a composite z-score [7] of -0.152, a composite z-score [8] of -0.554 and a composite z-score [9] of -0.162. It also gave a composite z-score [10] of -0.165.

For `COc1ccc(C(=O)Nc2ccc(CN3C(=O)[C@]4(O[C@H](CC(=O)N5Cc6ccccc6C[C@H]5CO)[C@@H]([Si](C)(C)c5ccc(OC)cc5)[C@@H]4C)c4ccccc43)cc2)cc1`, the composite z-score [1] was 1.56, the z-score [2] was 0.186 (inactive) and the z-score [3] was 1.04 (inactive). The z-score [4] was 3.94 (inactive), the composite z-score [5] was 1.77 and the z-score [6] was 0.315 (inactive). It also gave a composite z-score [7] of -0.145, a composite z-score [8] of 1.34 and a composite z-score [9] of 1.13. The composite z-score [10] was -0.096.

In the case of `C=CCC(OC(C)=O)[C@@H]1[C@@H](N(Cc2ccc(-c3ccccc3)cc2)C(=O)c2ccc(-c3ccccc3)cc2)c2cc(OCCCO)ccc2N1C(=O)c1ccc2ccccc2c1` (stereo not given in full), the composite z-score [1] is reported as 0.636, the z-score [2] is reported as -0.737 (inactive) and the z-score [3] is reported as 0.109 (inactive). The z-score [4] was -0.38 (inactive), the composite z-score [5] was 1.17 and the z-score [6] was -0.728 (inactive). For the same compound, the composite z-score [7] was 0.0008, the composite z-score [8] was 0.479 and the composite z-score [9] was 0.306. For the same compound, the composite z-score [10] was -0.0531.

With `O=C1N(Cc2ccccc2)c2ccccc2C[C@]12N=C(c1ccc(OCCCO)cc1)O[C@@H]2c1ccccc1` the composite z-score [1] was 1.21, the z-score [2] was 1.1 (inactive) and the z-score [3] was 0.6 (inactive). The z-score [4] was 5.61 (inactive), the composite z-score [5] was 2.42 and the z-score [6] was 0.316 (inactive). It also gave a composite z-score [7] of 0.102, a composite z-score [8] of 0.885 and a composite z-score [9] of 1.03. The composite z-score [10] was -0.0549.

For `COC(=O)C1=CC(CCCO)=CC(c2ccc(CN3CCCC3)cc2)N(Cc2cccc(OC(F)(F)F)c2)C=C1C(=O)OC` (stereo not given), the composite z-score [1] was 1.44, the z-score [2] was -1.22 (inactive) and the z-score [3] was -9.89 (active). The z-score [4] was -1.11 (inactive), the composite z-score [5] was 3.31 and the z-score [6] was -2.59 (inactive). The composite z-score [7] was 0.373, the composite z-score [8] was -0.116 and the composite z-score [9] was 0.888. The composite z-score [10] was -0.0418.

For `C=C[C@H]1C(C(=O)OCC)=CC[C@@H](c2ccccc2)N1S(=O)(=O)c1ccc(C)cc1`, the composite z-score [1] was 0.895, the z-score [2] was 0.293 (inactive) and the z-score [3] was 1.12 (inactive). The z-score [4] was 1.86 (inactive), the composite z-score [5] was 2.94 and the z-score [6] was -0.558 (inactive). For the same compound, the composite z-score [7] was 0.174, the composite z-score [8] was 0.705 and the composite z-score [9] was 1.13. For the same compound, the composite z-score [10] was -0.0531.

In the case of `CC(C)N1C(=O)C[C@@](C(=O)O)(c2ccc([N+](=O)[O-])cc2)[C@H]1c1ccc(CO)cc1`, the composite z-score [1] is reported as 1.01, the z-score [2] is reported as 0.548 (inactive) and the z-score [3] is reported as -0.996 (inactive). The z-score [4] was -0.265 (inactive), the composite z-score [5] was 2.72 and the z-score [6] was 1.27 (inactive). It also gave a composite z-score [7] of 0.0511, a composite z-score [8] of -1.13 and a composite z-score [9] of 0.0599. The composite z-score [10] was -0.158.
